MenB inh: M. tuberculosis MenB inhibitors, primary screen, biochemical, absorbance. 1,4-dihydroxy-2-naphthoyl-CoA synthase (Mycobacterium tuberculosis (strain ATCC 25618 / …. MenB enzyme assay, absorbance read-out. actives 0.43% (n = 100,000). inhibition, % (concentration not given with the values); in the data active = inhibition above about 21%, passing the limit was not always enough
Polio RdRp inh: poliovirus RdRp elongation inhibitors, primary screen, biochemical, fluorescence polarization, total intensity; AID 588519, 2011; poliovirus polymerase elongation; stronger effect = lower value; % elongation, % (compound at 16.7 µg/mL); actives 0.66% (n = 150,000); in the data active = % elongation below about 90%
Target sequence (P03300 1749-2209 limits assumed): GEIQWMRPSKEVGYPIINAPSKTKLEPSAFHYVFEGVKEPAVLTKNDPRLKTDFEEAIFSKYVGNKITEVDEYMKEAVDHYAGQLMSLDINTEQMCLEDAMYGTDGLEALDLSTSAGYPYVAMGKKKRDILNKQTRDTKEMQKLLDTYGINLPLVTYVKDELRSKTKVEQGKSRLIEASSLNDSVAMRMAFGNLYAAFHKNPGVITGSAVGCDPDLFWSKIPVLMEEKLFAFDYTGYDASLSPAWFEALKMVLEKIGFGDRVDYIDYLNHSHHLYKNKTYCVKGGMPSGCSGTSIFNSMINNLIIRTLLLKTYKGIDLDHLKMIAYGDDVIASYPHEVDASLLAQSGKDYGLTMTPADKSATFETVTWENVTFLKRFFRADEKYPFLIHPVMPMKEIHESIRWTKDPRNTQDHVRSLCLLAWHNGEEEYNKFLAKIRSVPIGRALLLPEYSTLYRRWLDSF
MbtI inh: MbtI salicylate synthase inhibitors, primary screen, biochemical, fluorescence intensity; P9WFX0; purified MbtI enzyme, fluorescence intensity read-out; inhibition, % (test concentration not listed); actives 0.89% (n = 100,000); AID 493033, 2011; in the data active = inhibition mostly above about 56%, no sharp cut-off; inactive = mostly below about 77%
Starred values were filed as active, the others as inactive; i = inactive; x = no result shown. A selection: hits, their analogues and other compounds. The true share with any hit is near 1.4%.

SMILES | MenB inh | Polio RdRp inh | MbtI inh
CCN(CC)CCC(=O)c1ccc(OC(C)C)cc1 | -4 | 102 | 65*
N#CC(C#N)=Cc1ccc(O)c(Cl)c1 | i | 100 | 61*
Cn1c(C2CCCCC2)nc2ccccc21 | 28* | 102 | 1
Cc1ccc(S(=O)(=O)N2CCOCC2)c(C)c1 | 2 | 103 | 1
Cn1cc(Br)c(N2C(=O)C=CC2=O)n1 | -12 | 100 | 95*
COc1ccc(Cc2nnc(-c3ccc(C)cc3)o2)cc1OC | -20 | 103 | -4
CCOC(=O)c1c(-c2ccc(C)cc2)csc1NC(=O)c1cc(=O)c2cc(C)c(C)cc2o1 | x | 106 | x
COc1ccc(C(=O)N2c3ccccc3CC2C)cc1 (stereo not given) | 32* | 101 | 2
CC(C)(C)S(=O)(=O)c1ccccc1/C=N/O | 5 | 111 | x
COc1ccc(C2Nc3ccccc3C(=O)N2c2ccccc2)cc1 (stereo not given) | -34 | 103 | 100
COc1nc(NC(=O)NS(=O)(=O)Nc2cccc3cccnc23)nc(OC)n1 | 7 | 79* | 2
Cc1ccc(C(=O)N2CCc3ccccc3C2)cc1 | 4 | 103 | x
O=C(O)c1ccc(C(=O)O)c(C(=O)O)c1 | 17 | 102 | -4
CCc1cc(=O)oc2c(C)c(OCC(=O)Nc3ccc4c(c3)OCO4)ccc12 | -20 | 80* | 7
NNC(=O)Cc1nn2c(C3CCCCC3)nnc2s1 | -20 | 99 | 70*
CCOc1ccc(N(Cc2cccc3ccccc23)C(=O)c2ccco2)cc1 | -35 | 105 | x
O=c1[nH][nH]c(=S)n1C1CCCCC1 | 4 | 102 | 57*
O=c1nc(N2CCOCC2)ccn1Cc1ccc(Cl)cc1 | -14 | 103 | -2
NC(=S)N/N=C1/C(=O)c2cccc3cccc1c23 | -13 | 100 | 76*
S=C(NCCN1CCOCC1)NC1CCCc2ccccc21 (stereo not given) | -11 | 105 | x
COc1ccc(OC)c(-c2nnc3n(Cc4ccc(C)cc4)c(=O)c4ccccc4n23)c1 | x | 64* | x
COC(=O)c1cnc(NN2C(=O)C=C(C)C2=O)nc1C(F)(F)F | -1 | 97 | 53*
Cc1cc(Br)cc(C)c1OCCCN(C)C | -1 | 88* | -4
C=CCn1c(SC)nc2c1c(=O)[nH]c(=O)n2C | -28 | 99 | 96*
CCc1ccc(CNCc2cccs2)cc1 | -51 | 105 | -13
SMILES | MenB inh | Polio RdRp inh | MbtI inh
CCN(C(=O)CSc1ncn[nH]1)c1ccccc1 | -3 | 100 | -5
CCN1CCCC1CNc1cc(C)c2ccc(C)cc2n1 (stereo not given) | -20 | 88* | 4
CC(C)CCSc1nc(-c2cccs2)ccc1C#N | -34 | 97 | -331
Cc1ccccc1-c1ocnc1C(=O)Nc1cccnc1 | 30* | 102 | 4
CN(C(=O)c1cc2ccc3cccnc3c2[nH]1)c1ccccc1 | -26 | 102 | -17
CC(C)n1c(=S)[nH]c2ccccc21 | 1 | 97 | 41
CN1C(=O)NC(=O)/C(=C/c2ccc(F)cc2)C1=O | -60 | 98 | 11
COC(=O)c1cnc(NN2C(=O)CCC2=O)nc1C(F)(F)F | -16 | 107 | -10
C=C1C(C(=O)Nc2ccccc2N2CCOCC2)C1C(=O)Nc1ccccc1N1CCOCC1 (stereo not given) | -26 | 103 | -11
C/C(=N\n1cnnc1)c1ccc2ccccc2c1 | 13 | 99 | 129
COc1ccc(C)cc1CCNCc1ccc(NC(C)=O)cc1 | 16 | 96 | 0
Cc1nc2ncnn2c(C)c1CCC(=O)N(C)CCOc1ccc(Cl)cc1 | -6 | 100 | -3
C=CCN(CC=C)C(=O)c1cccc(OC)c1 | 1 | 105 | x
CCCCC1CCC(CCCC(C)CCC(=O)O)CC1 (stereo not given) | x | 89* | x
COC(=O)c1c(CSc2nnc(-c3ccc(OC(F)F)cc3)o2)nc2ccccc2c1C | 4 | 103 | -6
Cc1ccc(C2=NN(C(=O)COC(=O)c3cc4c(C)nn(-c5ccc(F)cc5)c4s3)C(c3ccco3)C2)cc1 (stereo not given) | -12 | 104 | 8
Cn1c(=NC(=O)c2cccc(OC(F)F)c2)sc2ccccc21 | -27 | 100 | 98
Nc1cc(C(F)(F)F)ccc1-n1ccnc1 | -5 | 100 | 8
Nc1c(N(C(=O)c2ccc(Br)o2)C2CCCC2)c(=O)[nH]c(=O)n1Cc1ccccc1 | 1 | 102 | 1
COc1cccc(N=C2NNC(C)=C(C(=O)N(C)C)S2)c1 | -7 | 83* | 59*
O=C(O)c1ccc(NC(CC(=O)c2ccc(Cl)cc2)c2ccccc2)cc1 (stereo not given) | -14 | 102 | 12
CC(C)OC(=O)Cn1c(C2CC2)nc2ccccc2c1=O | 31* | 101 | 4
O=C1NC(=O)C(=Cc2ccccc2)C(=O)N1 | -62 | 103 | 34
COC(=O)c1ccc(COn2c(=O)c[n+]([O-])c3ccccc32)cc1 | -16 | 102 | 4
O=C(NCC1COc2ccccc2O1)c1ccc2c(c1)OCCO2 (stereo not given) | -31 | 105 | -5
SMILES | MenB inh | Polio RdRp inh | MbtI inh
CCc1cc2c(=O)c(-c3nncn3-c3ccccc3)coc2cc1OCC(=O)O | 2 | 105 | 2
O=C(CSc1ccc2nc(-c3ccccc3)cn2n1)Nc1ccccc1 | x | 87* | x
O=C(c1ccccc1)c1cc(Cl)ccc1NCC(=O)N1CCOCC1 | -56 | 101 | 0
CN(C)C(=O)COc1ccc2c3c(c(=O)oc2c1)CCC3 | x | 102 | -126
C=CC[n+]1ccsc1N | x | 101 | -11
CNS(=O)(=O)c1ccc2ccccc2c1 | x | 101 | -2
CCOC(=O)c1cccc(NC(=O)Cc2ccc(NC(=O)N3CCCCc4ccccc43)cc2)c1 | x | 21* | x
COc1ccc(C(=O)NN=C2CCCC2)cc1 | 2 | 103 | 6
Cc1ccc(N=P(N(C)C)(N(C)C)C(C)(C)C)c(C)c1 | -1 | 104 | -5
CN1C/C(=N\S(=O)(=O)c2ccccc2)N(C)C1=O | -22 | 99 | 0
O=c1[nH]c2ccc(Cl)cc2c(=O)n1Cc1ccccc1 | -31 | 100 | -9
Cc1cccc2nc(=S)n(C(=O)c3ccc(F)cc3)n12 | 0 | 74* | x
CN(C)Cc1ccccc1CNC(=O)c1ccc(N(C)C)cc1 | -8 | 100 | -14
CCOC(=O)N1CCC(NC(=O)c2ccc3c(c2)N(Cc2cccc(Cl)c2)C(=O)c2ccccc2S3=O)CC1 (stereo not given) | -1 | 99 | 20
C=CCc1cccc(/C=N/n2c(-c3ccccc3C)n[nH]c2=S)c1O | -59 | 98 | 13
Cn1c(=O)[nH]c2nnc(-c3ccccn3)nc2c1=O | -52 | 89* | 13
O=C(CN1CCSc2ccccc21)Nc1ccc(N2CCOCC2)cc1 | 10 | 107 | -10
NC(=O)c1sc(=S)n(-c2ccccc2)c1N | -17 | 91 | x
COC(=O)c1ccc(-c2ccccn2)s1 | 12 | 102 | -17
CN(C)C=Nc1nc2ccccc2nc1Cl | -29 | 104 | 111
O=c1nccc(C(F)(F)F)[nH]1 | -25 | 103 | 3
COc1cccc(-c2nn(Cc3ccccc3)cc2CNCCCn2ccnc2)c1 | -5 | 97 | -6
Clc1cc2c(cc1Cl)Nc1cc(Cl)c(Cl)cc1N2 | 14 | 100 | 95*
CCOc1ccccc1NC(=O)CS | -140 | 98 | 83*
